Results published in PubChem BioAssay AID1159580 (chemical genetic matrix, 2015).
Among all 5,500 compounds or so, about 2,000 (36%) were called active. Inconclusive results (about 18%) are left out. No stated cut-off is given here; in the data, active means normalized growth mostly below about 0.91 (no sharp cut-off); inconclusive means no clear call, values can overlap the other calls; inactive means mostly above about 0.92. The list shows a part of the results.

Test: chemical genetic growth profiling, strain panel (AID 1159580);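 further: tested at 20 µM; growth read once vehicle control cultures reached saturation at 30 °C; 1 = growth at the plate median or of vehicle wells; lower values mean less growth of the strain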
Settings: S. cerevisiae deletion strains, growth OD
[1] = locus YAL013W, strain DEP1, active compounds read low
[2] = locus YNL153C, strain GIM3, active compounds read low
[3] = locus YPL055C, strain LGE1, active compounds read low
[4] = locus YCL061C, strain MRC1, active compounds read low
[5] = locus YHR030C, strain SLT2, active compounds read low
[6] = locus YJL187C, strain SWE1, active compounds read low
[7] = locus YHR079C, strain IRE1, active compounds read low
[8] = locus YJL095W, strain BCK1, active compounds read low
[9] = locus YJR066W, strain TOR1, active compounds read low
[10] = locus YLR113W, strain HOG1, active compounds read low
[11] = locus YNL183C, strain NPR1, active compounds read low
[12] = locus YOR231W, strain MKK1, active compounds read low
[13] = locus YPL256C, strain CLN2, active compounds read low

Measured: normalized growth

N[C@@]1(C(=O)O)CC[C@@H](C(=O)O)C1
inactive: [1] 1.02 | locus YAL040C, strain CLN3, active compounds read low 1.01 | locus YCL061C, strain MRC1 (second series), active compounds read low 1 | locus YDR363W, strain ESC2, active compounds read low 1.04 | locus YER002W, strain NOP16, active compounds read low 1.01 | locus YGR229C, strain SMI1, active compounds read low 1.03 | [2] 1 | locus YNL175C, strain NOP13, active compounds read low 1.01 | locus YNL197C, strain WHI3, active compounds read low 1.02 | locus YNL224C, strain SQS1, active compounds read low 1.02 | locus YOR083W, strain WHI5 (second series), active compounds read low 1.01 | [3] 1.02

N#C/C(=C\Nc1ccc2c(c1)OCCO2)S(=O)(=O)c1ccc(C(F)(F)F)cn1
inactive: [1] 0.985 | locus YBR229C, strain ROT2, active compounds read low 1 | [4] 1.03 | locus YDL101C, strain DUN1, active compounds read low 0.995 | locus YDL134C, strain PPH21, active compounds read low 1 | locus YDR150W, strain NUM1, active compounds read low 1.01 | locus YEL061C, strain CIN8, active compounds read low 0.974 | locus YGR078C, strain PAC10, active compounds read low 1.02 | locus YHR087W, strain rtc3, active compounds read low 1.01 | locus YJR043C, strain POL32, active compounds read low 1.02 | locus YJR075W, strain HOC1, active compounds read low 1.02 | locus YKL190W, strain CNB1, active compounds read low 0.98 | locus YLR039C, strain RIC1, active compounds read low 1.02 | locus YLR058C, strain SHM2 (second series), active compounds read low 1 | locus YLR262C, strain YPT6, active compounds read low 1.01 | locus YML094W, strain GIM5, active compounds read low 0.906 | locus YMR219W, strain ESC1, active compounds read low 0.993 | locus YMR263W, strain SAP30, active compounds read low 1.02 | [2] 1.02 | locus YNL322C, strain KRE1, active compounds read low 0.996 | locus YNR030W, strain Alg12, active compounds read low 0.978 | [3] 1.11 | locus YPL241C, strain CIN2, active compounds read low 0.966 | locus YPR135W, strain CTF4, active compounds read low 1.06
active: [5] 0.593 | [6] 0.733 | locus YLR085C, strain ARP6, active compounds read low 0.742 | locus YNL298W, strain CLA4 (second series), active compounds read low 0.835

O=C(O)c1cccc2cccc(C(=O)O)c12
active: locus YAR019C, strain CDC15, active compounds read low 0.085 | locus YBL105C, strain PKC1, active compounds read low 0.0837 | locus YBR135W, strain CKS1, active compounds read low 0.0904 | locus YBR136W, strain MEC1, active compounds read low 0.0904 | locus YBR160W, strain CDC28, active compounds read low 0.086 | locus YDL017W, strain CDC7, active compounds read low 0.0824 | locus YDL028C, strain MPS1, active compounds read low 0.0878 | locus YDL108W, strain KIN28, active compounds read low 0.0876 | locus YDL214C, strain PRR2, active compounds read low 0.0872 | locus YDR052C, strain DBF4, active compounds read low 0.0886 | locus YDR054C, strain cdc34, active compounds read low 0.0879 | locus YDR477W, strain SNF1, active compounds read low 0.0946 | locus YER123W, strain YCK3, active compounds read low 0.0991 | locus YER133W, strain GLC7, active compounds read low 0.0939 | locus YFL009W, strain cdc4, active compounds read low 0.0889 | locus YFL029C, strain CAK1, active compounds read low 0.0833 | locus YFR003C, strain YPI1, active compounds read low 0.0828 | locus YFR019W, strain FAB1, active compounds read low 0.0952 | locus YGR040W, strain KSS1, active compounds read low 0.11 | locus YGR052W, strain FMP48, active compounds read low 0.113 | locus YGR092W, strain DBF2, active compounds read low 0.107 | [5] 0.123 | [7] 0.109 | locus YHR082C, strain KSP1, active compounds read low 0.135 | locus YHR205W, strain SCH9, active compounds read low 0.0046 | locus YIL147C, strain SLN1, active compounds read low 0.0851 | [8] 0.118 | locus YJL128C, strain PBS2, active compounds read low 0.0989 | locus YJL157C, strain FAR1, active compounds read low 0.0897 | locus YJR016C, strain ILV3, active compounds read low 0.0848 | locus YJR066W, strain TOR1 (second series), active compounds read low 0.101 | [9] 0.145 | locus YKL048C, strain ELM1, active compounds read low 0.12 | locus YKL067W, strain YNK1, active compounds read low 0.0918 | locus YKL101W, strain HSL1, active compounds read low 0.114 | locus YKL193C, strain SDS22, active compounds read low 0.0868 | locus YKL203C, strain TOR2, active compounds read low 0.108 | [10] 0.184 | locus YLR133W, strain CKI1, active compounds read low 0.0857 | locus YLR403W, strain SFP1, active compounds read low 0.00123 | locus YML070W, strain DAK1, active compounds read low 0.117 | locus YMR001C, strain CDC5, active compounds read low 0.0843 | locus YMR205C, strain PFK2 (second series), active compounds read low 0.0905 | locus YMR277W, strain FCP1, active compounds read low 0.0893 | locus YNL006W, strain LST8, active compounds read low 0.077 | locus YNL020C, strain ARK1, active compounds read low 0.0896 | locus YNL161W, strain CBK1, active compounds read low 0.0944 | [11] 0.112 | locus YNL207W, strain RIO2, active compounds read low 0.0871 | locus YNL222W, strain SSU72, active compounds read low 0.089 | locus YNL307C, strain MCK1 (second series), active compounds read low 0.103 | locus YOL078W, strain AVO1, active compounds read low 0.0865 | locus YOL136C, strain PFK27, active compounds read low 0.0961 | locus YOR061W, strain CKA2, active compounds read low 0.0989 | locus YOR119C, strain RIO1, active compounds read low 0.104 | [12] 0.115 | locus YOR329C, strain SCD5, active compounds read low 0.082 | locus YPL031C, strain PHO85, active compounds read low 0.102 | locus YPL153C, strain RAD53, active compounds read low 0.101 | locus YPL204W, strain HRR25, active compounds read low 0.0938 | locus YPL209C, strain IPL1, active compounds read low 0.0815 | [13] 0.162 | locus YPR025C, strain CCL1, active compounds read low 0.0896 | locus YPR106W, strain ISR1, active compounds read low 0.281 | strain NNK1, active compounds read low 0.0867 | strain TSCII, active compounds read low 0.0877

O=C(O)c1cccc(O)c1O
inactive: locus YAL021C, strain ccr4, active compounds read low 1.02 | locus YAL026C, strain drs2, active compounds read low 1.02 | locus YAL030W, strain snc1, active compounds read low 1.01 | locus YBL061C, strain skt5, active compounds read low 1.03 | locus YBR009C, strain hhf1, active compounds read low 1.02 | locus YBR023C, strain chs3, active compounds read low 1.02 | locus YBR171W, strain sec66, active compounds read low 1.03 | locus YBR231C, strain swc5, active compounds read low 1.02 | locus YBR279W, strain paf1, active compounds read low 1.02 | locus YCL011C, strain gbp2, active compounds read low 1.02 | locus YCL016C, strain dcc1, active compounds read low 1.01 | [4] 1.01 | locus YCL069W, strain vba3, active compounds read low 1.02 | locus YCR088W, strain abp1, active compounds read low 1.02 | locus YDL005C, strain med2, active compounds read low 1.02 | locus YDL040C, strain nat1, active compounds read low 1.02 | locus YDR001C, strain nth1, active compounds read low 1.02 | locus YDR069C, strain doa4, active compounds read low 1.02 | locus YDR137W, strain rgp1, active compounds read low 1.02 | locus YDR159W, strain sac3, active compounds read low 1.03 | locus YDR195W, strain ref2 0.997 | locus YDR297W, strain sur2, active compounds read low 1.02 | locus YDR334W, strain swr1, active compounds read low 1.02 | locus YDR335W, strain msn5, active compounds read low 1.02 | locus YDR392W, strain spt3, active compounds read low 1.04 | locus YEL003W, strain gim4, active compounds read low 1.02 | locus YEL037C, strain rad23, active compounds read low 1.02 | locus YEL061C, strain CIN8 (second series), active compounds read low 1.02 | locus YER015W, strain faa2, active compounds read low 1.03 | locus YER016W, strain bim1, active compounds read low 1.01 | locus YER111C, strain swi4, active compounds read low 1.03 | locus YER155C, strain BEM2 (second series), active compounds read low 1.04 | locus YFR010W, strain ubp6, active compounds read low 1.02 | locus YGL167C, strain pmr1, active compounds read low 1.02 | locus YGL173C, strain kem1, active compounds read low 1.03 | locus YGL227W, strain vid30, active compounds read low 1.03 | locus YGL240W, strain doc1, active compounds read low 1.02 | locus YGL253W, strain hxk2, active compounds read low 1.02 | locus YHR013C, strain ard1, active compounds read low 1.02 | locus YHR027C, strain rpn1, active compounds read low 1.01 | [5] 1.06 | [7] 1.03 | locus YHR142W, strain chs7, active compounds read low 1.01 | locus YJL092W, strain hpr5, active compounds read low 1.02 | locus YJL095W, strain BCK1 (second series), active compounds read low 1.01 | [8] 1.03 | locus YJL115W, strain asf1, active compounds read low 1.03 | locus YJL129C, strain trk1, active compounds read low 1.04 | locus YJL154C, strain vps35, active compounds read low 1.02 | locus YJL164C, strain tpk1, active compounds read low 1 | locus YJL166W, strain qcr8, active compounds read low 1.02 | [6] 1.03 | [9] 0.99 | locus YKL160W, strain elf1, active compounds read low 1.03 | locus YKR026C, strain gcn3, active compounds read low 1.03 | locus YKR091W, strain srl3, active compounds read low 1.02 | locus YLL001W, strain dnm1, active compounds read low 1.02 | locus YLL026W, active compounds read low 1.02 | locus YLL041C, strain sdh2, active compounds read low 1.02 | locus YLR027C, strain aat2, active compounds read low 1.01 | [10] 1.06 | locus YLR221C, strain rsa3, active compounds read low 1.01 | locus YLR258W, strain gsy2, active compounds read low 1.02 | locus YLR262C, strain YPT6 (second series), active compounds read low 1.02 | locus YLR320W, strain mms22, active compounds read low 1.03 | locus YLR342W, strain FKS1, active compounds read low 1.03 | locus YLR357W, strain rsc2, active compounds read low 1.01 | locus YLR370C, strain arc18, active compounds read low 1.01 | locus YLR384C, strain iki3, active compounds read low 1.02 | locus YML120C, strain ndi1, active compounds read low 1.01 | locus YMR058W, strain fet3, active compounds read low 1.02 | locus YMR125W, strain sto1, active compounds read low 1.04 | locus YMR129W, active compounds read low 1.03 | locus YMR205C, strain PFK2, active compounds read low 1.03 | locus YMR231W, strain pep5, active compounds read low 1.02 | locus YNL071W, strain lat1, active compounds read low 1.01 | [11] 0.987 | locus YNL209W, strain ssb2, active compounds read low 1.02 | locus YNL248C, strain rpa49, active compounds read low 1.01 | locus YNL322C, strain KRE1 (second series), active compounds read low 1.02 | locus YNR049C, strain mso1, active compounds read low 1.02 | locus YOR001W, strain rrp6, active compounds read low 1.03 | locus YOR070C, strain gyp1, active compounds read low 1.02 | locus YOR080W, strain dia2, active compounds read low 1.02 | locus YOR083W, strain WHI5, active compounds read low 1.03 | locus YOR106W, strain vam3, active compounds read low 1.02 | [12] 1.05 | locus YOR265W, strain rbl2, active compounds read low 1.01 | locus YOR270C, strain vph1, active compounds read low 1.05 | locus YOR290C, strain snf2, active compounds read low 1.03 | locus YPL051W, strain arl3, active compounds read low 1.02 | locus YPL078C, strain atp4, active compounds read low 1.03 | locus YPL106C, strain sse1, active compounds read low 1.02 | locus YPL240C, strain hsp82, active compounds read low 1.03 | [13] 1.05
